Hits are enriched below; roughly 22% of the tested compounds scored in any of these assays.
Shiga inhibitor: Shiga toxin inhibition; 290,000 tested, 9.2% active; inhibition, % at 38.7 µM; AID 2315; Vero cells, Shiga toxin protein synthesis inhibition reporter; in the data active = inhibition mostly above about 28%, no sharp cut-off; inactive = mostly below about 43%
LmPK inh: blocks Leishmania mexicana pyruvate kinase activity; Q27686; purified LmPK, Kinase-Glo ATP luminescence, 1 h; Potency, µM (top dose mostly 57.5 µM), most hits filed as inhibitors; 290,000 tested, 0.37% active
Target sequence (Q27686 whole entry, looked up): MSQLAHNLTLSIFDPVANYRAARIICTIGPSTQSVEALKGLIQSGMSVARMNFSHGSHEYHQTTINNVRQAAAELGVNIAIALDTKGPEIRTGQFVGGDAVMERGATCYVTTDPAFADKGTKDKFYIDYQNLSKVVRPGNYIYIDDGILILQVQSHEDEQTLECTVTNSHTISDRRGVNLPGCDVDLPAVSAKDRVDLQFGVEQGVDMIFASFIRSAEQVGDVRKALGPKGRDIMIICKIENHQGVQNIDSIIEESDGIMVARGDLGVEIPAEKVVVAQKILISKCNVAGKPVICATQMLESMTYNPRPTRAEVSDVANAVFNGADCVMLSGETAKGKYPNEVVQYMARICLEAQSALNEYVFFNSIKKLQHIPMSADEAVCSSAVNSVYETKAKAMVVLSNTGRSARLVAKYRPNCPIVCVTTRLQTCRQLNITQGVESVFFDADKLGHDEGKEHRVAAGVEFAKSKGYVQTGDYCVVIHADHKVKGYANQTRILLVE
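qHTS format; LmPK 0.1 nM; substrates PEP 0.5 mM and ADP 0.1 mM. One-hour room-temperature incubation, then coupled luciferase luminescence; 0.5 nM enzyme wells mark activation.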
Cycloheximide cs: counter-screen hit for Shiga toxin inhibitors, cycloheximide; cell reporter, cycloheximide protein synthesis inhibition counterscreen; max response, %; 300,000 tested, 12% active; AID 2314; in the data active = max response mostly above about 13%, no sharp cut-off; inactive = mostly below about 14%; note: read at 38.3 µM for the half of the compounds with a filed dose
Pf growth 48h: P. falciparum growth inhibition at 48 hours (one generation). P. falciparum luciferase growth in erythrocytes, 48 h. Potency, µM (highest dose often 28.7 µM), usual class: inhibitors. 310,000 tested, 5.9% active. AID 504832
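In quantitative HTS format, infected erythrocytes bearing luciferase-reporter parasites were treated for a single generation at 37 C. Luminescence after adding detection reagent served as the growth measure.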
Pf growth 96h: inhibits malaria parasite growth, 96 h. P. falciparum luciferase reporter growth, 96 h. Potency, µM (top dose mostly 28.7 µM), hits mostly inhibitors. 320,000 tested, 6.9% active
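Erythrocytes infected with luciferase-expressing P. falciparum were dispensed at 2% hematocrit and 0.05% parasitemia (final), then incubated with compounds 96 hours at 37 C in 5% CO2. Luminescence after detection reagent addition reported growth.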
Of the large screens only hits and unclear results are named; the others gave an inactive call. Unless noted, calls come from the whole dose curve; as a rule, active = well fitted inhibition curve with a large enough effect; inconclusive = small, poorly fitted or top-dose-only effect, or another doubt; inactive = no such curve, though single readings can be large or run the other way.

CCCN1C(=O)/C(=C/C=C2\N(CC)c3ccccc3C2(C)C)SC1=S	Pf growth 48h inconclusive, Pf growth 96h 4.15µM
Cc1onc(-c2c(Cl)cccc2Cl)c1COC(=O)c1ccc([N+](=O)[O-])cc1	Pf growth 48h inconclusive, Pf growth 96h inconclusive
COc1ccc(-c2nc(NC(=O)C3CCN(c4nc5ccccc5o4)CC3)sc2C)cc1	Pf growth 48h 8.28µM (no result: Pf growth 96h)
CCCc1nnc(NC(=O)CCC(=O)N2CCN(Cc3cc(Cl)ccc3OC)CC2)s1	Pf growth 96h inconclusive
O=C(c1ccc2c3c(cccc13)CC2)C1CCCN(Cc2cccnc2)C1 (centres undefined)	Pf growth 48h 1.7µM, Pf growth 96h inconclusive
Cc1[nH]nc2c1C(c1cccnc1)N(c1ccc(Br)cc1)C2=O (centres undefined)	Pf growth 96h inconclusive
Cc1cccc(C)c1NC(=O)C(C)N1CCCCC1 (centres undefined)	none
O=C(CSc1ccc2ccccc2c1)NC1CCCc2ccccc21 (centres undefined)	none
COc1cc(NC(=O)c2cccs2)c(C(=O)OCC(=O)c2cc(C)n(-c3ccccc3)c2C)cc1OC	Shiga inhibitor 66.5, Cycloheximide cs 42.7, Pf growth 48h inconclusive, Pf growth 96h inconclusive
O=C(NC1CCCC1)c1cccc(S(=O)(=O)N2CCCC2)c1	Pf growth 48h inconclusive (no result: Shiga inhibitor, LmPK inh, Cycloheximide cs)
O=C(c1ccc(-c2ccccc2)cc1)C1CCCN(Cc2ccncc2)C1 (centres undefined)	Cycloheximide cs 48
Cc1noc(C)c1C(=O)Nc1ccccc1N1CCOCC1	none (no result: Shiga inhibitor, LmPK inh, Cycloheximide cs)
COC(=O)c1nn(-c2ccc(OC)cc2)ccc1=O	none (no result: Pf growth 48h)
CN1C(=O)C2(c3ccccc31)c1c(oc3ccccc3c1=O)C(=O)N2CCCO (centres undefined)	none
c1ccc(CNc2ncnc3nc[nH]c23)cc1	Pf growth 96h inconclusive (no result: Pf growth 48h)
COc1cc(O)c(CCO)c2c1C(=O)C[C@@H](C)O2	Pf growth 96h 1.85µM
COc1ccc(/C=C/C(=O)Nc2cccc(S(=O)(=O)N3CCOCC3)c2)cc1OC	Pf growth 96h inconclusive (no result: Shiga inhibitor, LmPK inh, Cycloheximide cs)
O=C(Nc1ccc(Cn2nnc3ccccc32)cc1)c1ccco1	Pf growth 48h inconclusive
CC(C)CCNC(=O)C1CCN(S(=O)(=O)c2ccc3c(c2)CC(C)N3C(=O)C2CC2)CC1 (centres undefined)	Pf growth 48h inconclusive
C=Cc1ccc(C2=CC(=O)C[C@H](c3ccc(OC)cc3)C2)cc1	none (no result: Shiga inhibitor, LmPK inh, Cycloheximide cs)
CCOC(=O)c1c(NC(=O)c2nn(CC)cc2Br)c(C#N)nn1-c1ccccc1	Pf growth 48h 13µM
Cc1ccc(NC(=O)CSCC(=O)Nc2cccc3ncccc23)cc1	Pf growth 48h inconclusive (no result: Shiga inhibitor, LmPK inh, Cycloheximide cs)
CCn1cc(Br)c(C(=O)Nc2ccc(Cl)cc2Cl)n1	Cycloheximide cs 25 (no result: Pf growth 48h)
CC(C)(C)NC(=S)N1CCC(C(=O)c2ccc(Cl)cc2)CC1	Pf growth 96h 3.29µM (no result: Shiga inhibitor)
COc1ccc(-c2nc(NC(=O)C3CC(=O)N(Cc4ccco4)C3)sc2C)cc1 (centres undefined)	Pf growth 48h 11.7µM, Pf growth 96h inconclusive (no result: Shiga inhibitor, LmPK inh, Cycloheximide cs)
Clc1ccc(CCNc2ncnc3nc[nH]c23)cc1	Pf growth 96h inconclusive
O=C(Nc1ccc2c(c1)CCCN2C(=O)c1cccs1)c1cccc(F)c1	Shiga inhibitor 47.0, Cycloheximide cs 22.2
CCOC(=O)c1nn(-c2ccccc2)c(=O)c(C#N)c1C	Pf growth 96h 15µM (no result: Pf growth 48h)
O=C(C1CCN(Cc2cc(Cl)ccc2O)CC1)N1CCN(Cc2ccccc2)CC1	Pf growth 48h inconclusive
O=C(Cc1cccs1)NCCS(=O)(=O)N1CCN(c2ccccc2F)CC1	none (no result: Shiga inhibitor, LmPK inh, Cycloheximide cs)
C=CCNC(=S)N1CCC(C(=O)c2ccc(Cl)cc2)CC1	Pf growth 96h 9.28µM
c1ccc(CCCNc2ncnc3nc[nH]c23)cc1	Cycloheximide cs 27, Pf growth 96h inconclusive
O=C(Nc1ccnn1C1CCN(Cc2ccccc2OC(F)F)CC1)c1cccnc1	Pf growth 48h inconclusive, Pf growth 96h inconclusive
O=C(NC1CCCCC1)c1ccccc1NC(=O)C1CC1	none
O=C(Cc1ccccc1)N1CCN(Cc2ccccc2Cl)CC1	Pf growth 96h 4.15µM
Nc1oc2ccccc2c(=O)c1-c1ccc2c(c1)OCO2	Shiga inhibitor 72.0, Cycloheximide cs 41.0
CCOC(=O)c1sc(NC(=O)CSc2n[nH]c(CC(C)C)n2)nc1C	Pf growth 96h inconclusive
COc1ccc(-n2c(C)cc(C(=O)COC(=O)c3cc(NC(=O)c4cccs4)c(OC)c(OC)c3)c2C)cc1	Pf growth 48h 1.85µM, Pf growth 96h inconclusive

Screens from PubChem.
